# PubChem BioAssay (NCATS)
# Values joined by “and” are separate entries in the source; they are usually repeats but may differ in a detail not shown here. Equal values may be shown once. Inconclusive results are not listed. A number with no mark means an inactive call. Active and inactive are the calls of the source. Calls come from the whole dose curve; as a rule, active = well fitted cell-killing curve with a large enough effect; inconclusive = small, poorly fitted or top-dose-only effect; inactive = flat fitted curve, though single readings scatter.
# Test: Cellular viability qHTS for adrenocortical cancer (ACC) cell line SW-13 (AID 1963989); note: nearly all actives have a fitted effect of over 65% in size;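 for activity (max response): cells grown in serum-free medium with ITS supplement; % is set by controls: 0 for no effect and ±100 for the full control effect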
# Settings: SW-13 ACC cells viability, CellTiter-Glo, 48 h; activity (max response): hits give low values
# Outline: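 SW-13 cells in ITS-supplemented serum-free DMEM were plated overnight, then exposed for 48 h at 37C to compound titrations (up to 46 uM final). Viability was read by CellTiter-Glo luminescence; four-parameter logistic fits gave IC50 and efficacy.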
# Potency is the fitted concentration of half-maximal effect.
Structure (SMILES),Potency,activity (max response)
Cc1c(-c2c(-c3ccc(F)o3)sc3ncnc(O[C@@H](Cc4ccccc4OCc4ccnn4CC(F)(F)F)C(=O)O)c23)ccc(OCCN2CCN(C)CC2)c1Cl,0.199 µM (active),
CCCC(=O)Nc1ccc(O)c(C(C)=O)c1,,10.4%
COc1cc(O)cc(O)c1,,-2.38%
Cc1cc(/C=c2/sc3nc4ccccc4n3c2=O)c(C)n1-c1ccccc1,,-15.5%
CN(C)CCOc1ccc(-c2nc(-c3ccc4c(c3)CC/C4=N\O)c(-c3ccncc3)[nH]2)cc1,31.6 µM (active),
CC1(C)O[C@@H]2C[C@H]3[C@@H]4CCC5=CC(=O)CC[C@]5(C)[C@@]4(F)[C@@H](O)C[C@]3(C)[C@]2(C(=O)CCl)O1,,9.64%
CC1=C(/C=C/C(C)=C/C=C/C(C)=C\C(=O)O)C(C)(C)CCC1,,-0.514%
CN1CCCN(C(=O)c2cccc(-c3ccc(/C=C4/C(=O)Nc5ccc(Cl)cc54)o3)c2)CC1,25.1 µM (active),
CC(C)C(C)(C)C(C)(C)C(C)(C)S,,7.64%
COc1cc(N)c(Cl)cc1C(=O)NC1CCN(Cc2ccccc2)CC1,,-15.7%
Cc1cc(-n2c(=O)ccc3cnc4[nH]ccc4c32)ccc1F,,-19.3%
Nc1ncnc(Nc2ccc(OCc3ccccc3)c(Cl)c2)c1/C=N/OCCN1CCOCC1,17.8 µM (active),
CNCCCOc1cc(F)c(-c2c(Cl)nc3ncnn3c2N[C@@H](C)C(F)(F)F)c(F)c1,0.0501 µM (active),
Clc1cccc(C(c2ccc3nc[nH]c3c2)n2ccnc2)c1 (stereo unspecified),,10.9% and -12.2%
C/C(=C\c1csc(C)n1)[C@@H]1C[C@@H]2O[C@]2(C)CCC[C@H](C)[C@H](O)[C@@H](C)C(=O)C(C)(C)[C@@H](O)CC(=O)N1,3.16 µM (active),
CC(C)n1cc(-c2ccc3c(c2)N(C)CC3)c2c(NS(=O)(=O)c3ccn(C)n3)ccnc21,,9.47%
CC(=O)OC(C)OC(=O)C(C)c1ccc(-c2ccccc2)c(F)c1 (stereo unspecified),,9.22%
COc1cc2c(cc1OC)CN(C(=O)[C@H](C)N[C@@H](CCc1ccccc1)C(=O)O)[C@H](C(=O)O)C2,,4.46%
CC(C)C[C@@H]1NC(=O)[C@@H](C(C)C)NC(=O)[C@@H]2CCCN2C(=O)[C@@H](CC(=O)O)NC(=O)[C@@H](Cc2c[nH]c3ccccc23)NC1=O,,-0.875%
CCOC(=O)[C@H]1O[C@@H]1C(=O)N[C@@H](CC(C)C)C(=O)NCCC(C)C,,-2.38%
Cc1cc(O)cc2c1[C@]1(C)CC[C@H]3C(C)(C)CCC[C@]3(C)[C@H]1C2,,-14%
C=CCSCC1Nc2cc(Cl)c(S(N)(=O)=O)cc2S(=O)(=O)N1 (stereo unspecified),,6.34%
CCOc1c(N2CCOCC2)cnn(C)c1=O,,6.29%
C#C[C@]1(O)CC[C@H]2[C@@H]3CCc4cc(OC)ccc4[C@H]3CC[C@@]21C,,5.57% and 4.24%
COc1ccc(COc2ccc(Cc3cnc(N)nc3N)cc2OC)cc1,,-16.4%
CN[C@@H]1[C@@H](O)[C@@H](O[C@@H]2[C@@H](O)[C@H](O[C@H]3O[C@H](CN)[C@@H](O)[C@H](O)[C@H]3O)[C@@H](N)C[C@H]2NC(=O)C(O)CN)OC[C@]1(C)O (stereo partly specified),,-3.06%
CCCCCCCCCCCCCCCC[N+](C)(C)CCN(Cc1ccc(OC)cc1)c1ncccn1,20.6 µM (active),

# Test: Cellular viability qHTS for adrenocortical cancer (ACC) cell line NCI-H295R (AID 1963990); note: nearly all actives have a fitted effect of over 60% in size;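 for activity change, negative = viability loss: 0% = DMSO only wells and -100% = full killing with cytotoxic reference compound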
# Settings: CellTiter-Glo ATP luminescence, 48 h; series mostly up to 46.1 µM; activity change, negative = viability loss: at the top concentration
# Outline: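 Luminescent ATP read-out (CellTiter-Glo, 20 min RT) after 48 h drug exposure of NCI-H295R cells; a titration up to 46 uM final. Data normalized to doxorubicin (100% inhibition) and DMSO (0%); 4-parameter fit gives IC50, max response.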
Structure (SMILES),"activity change, negative = viability loss",Potency
Cc1ccccc1N=Nc1ccc(N=Nc2c(O)ccc3ccccc23)c(C)c1,-10.1%,
O=C(NOCCO)c1cc(CN2OCCCC2=O)c(F)c(F)c1Nc1ccc(I)cc1F,,25.1 µM (active)
CC[C@H](Nc1ncnc2nc[nH]c12)c1nc2cccc(F)c2c(=O)n1-c1ccccc1,-23.3%,
Cc1ccccc1N1CCN(CCc2nnc3n2CCCC3)CC1,-18.8%,
CC(CSC(=O)c1ccccc1)C(=O)N1C[C@@H](Sc2ccccc2)C[C@H]1C(=O)O (stereo partly specified),-18.7% [at 20 µM],
Cc1ccc(-c2ncc(Cl)cc2-c2ccc(S(C)(=O)=O)cc2)cn1,,inactive
CC[C@]1(O)CC2CN(CCc3c([nH]c4ccccc34)[C@@](C(=O)OC)(c3cc4c(cc3OC)N(C)[C@H]3[C@@](O)(C(=O)OC)[C@H](OC(C)=O)[C@]5(CC)C=CCN6CC[C@]43[C@@H]65)C2)C1 (stereo partly specified),,14.1 µM (active)
CN1Cc2c(N)cccc2C(c2ccccc2)C1 (stereo unspecified),-1.35%,
CC(C)n1ncnc1-c1cn2c(n1)-c1ccc(O[C@@H](C)C(N)=O)cc1OCC2,,0.631 µM (active)
Cc1c(NC(=O)c2cc(C(N)=O)nc3cc(F)ccc23)c(C(F)(F)F)nn1Cc1ccc(C(C)(C)C)cc1,21%,
C=C[C@H]1CN2CCC1C[C@@H]2C(O)c1ccnc2ccc(OC)cc12 (stereo partly specified),1.5%,
CCCC(=O)Nc1ccc(O)c(C(C)=O)c1,-14.2%,
COc1cc(O)cc(O)c1,-1.22%,
Cc1cc(/C=c2/sc3nc4ccccc4n3c2=O)c(C)n1-c1ccccc1,-15%,
CN(C)CCOc1ccc(-c2nc(-c3ccc4c(c3)CC/C4=N\O)c(-c3ccncc3)[nH]2)cc1,,28.2 µM (active)
CC1(C)O[C@@H]2C[C@H]3[C@@H]4CCC5=CC(=O)CC[C@]5(C)[C@@]4(F)[C@@H](O)C[C@]3(C)[C@]2(C(=O)CCl)O1,0.251%,
CC1=C(/C=C/C(C)=C/C=C/C(C)=C\C(=O)O)C(C)(C)CCC1,-25.6%,

Structure (SMILES),"activity change, negative = viability loss",Potency
CN1CCCN(C(=O)c2cccc(-c3ccc(/C=C4/C(=O)Nc5ccc(Cl)cc54)o3)c2)CC1,,4.47 µM (active)
CC(C)C(C)(C)C(C)(C)C(C)(C)S,-20.3% [at 92.7 µM],
COc1cc(N)c(Cl)cc1C(=O)NC1CCN(Cc2ccccc2)CC1,-29.2%,
Cc1cc(-n2c(=O)ccc3cnc4[nH]ccc4c32)ccc1F,-18.6%,
Nc1ncnc(Nc2ccc(OCc3ccccc3)c(Cl)c2)c1/C=N/OCCN1CCOCC1,,15.8 µM (active)
CNCCCOc1cc(F)c(-c2c(Cl)nc3ncnn3c2N[C@@H](C)C(F)(F)F)c(F)c1,,0.112 µM (active)
Clc1cccc(C(c2ccc3nc[nH]c3c2)n2ccnc2)c1 (stereo unspecified),,inactive
C/C(=C\c1csc(C)n1)[C@@H]1C[C@@H]2O[C@]2(C)CCC[C@H](C)[C@H](O)[C@@H](C)C(=O)C(C)(C)[C@@H](O)CC(=O)N1,,8.91 µM (active)
CC(C)n1cc(-c2ccc3c(c2)N(C)CC3)c2c(NS(=O)(=O)c3ccn(C)n3)ccnc21,1.08%,
CC(=O)OC(C)OC(=O)C(C)c1ccc(-c2ccccc2)c(F)c1 (stereo unspecified),-7.2%,
COc1cc2c(cc1OC)CN(C(=O)[C@H](C)N[C@@H](CCc1ccccc1)C(=O)O)[C@H](C(=O)O)C2,-6.3%,
Cc1cc(O)cc2c1[C@]1(C)CC[C@H]3C(C)(C)CCC[C@]3(C)[C@H]1C2,-10.2% [at 3.81 µM],
C=CCSCC1Nc2cc(Cl)c(S(N)(=O)=O)cc2S(=O)(=O)N1 (stereo unspecified),0.677%,
CCOc1c(N2CCOCC2)cnn(C)c1=O,-0.0815%,
C#C[C@]1(O)CC[C@H]2[C@@H]3CCc4cc(OC)ccc4[C@H]3CC[C@@]21C,,inactive
COc1ccc(COc2ccc(Cc3cnc(N)nc3N)cc2OC)cc1,-17.3%,
CCCCCCCCCCCCCCCC[N+](C)(C)CCN(Cc1ccc(OC)cc1)c1ncccn1,,16.4 µM (active)
